APOBEC3G inh – APOBEC3G (human) deaminase inhibition | recombinant A3G, ssDNA deamination FAM/TAMRA fluorescence | inhibition, % at 20 µM | 330,000 tested, 0.28% active | AID 493012;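 active means inhibition of at least 40% at 20 µM, with no more than 30% in the related APOBEC3A deaminase screen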
Yeast superoxide – caloric restriction mimetics inhibiting age-related superoxide in yeast | S. cerevisiae aged cells, superoxide DHE fluorescence; active compounds read low | superoxide response (% of plate mean), % at 10 µM | 330,000 tested, 0.18% active;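 active means superoxide response under a set limit, about three screen SD below normal, cut at about 65% in these data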;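 further: yeast aged for seven days with compound at 30 °C before DHE staining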
A3A deaminase – inhibitors of human APOBEC3A DNA deaminase; recombinant A3A, FAM/TAMRA ssDNA deamination fluorescence; inhibition, % at 20 µM; 330,000 tested, 0.41% active; AID 493011;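 active means at least 40% inhibition at 20 µM here, with at most 30% in a related deaminase screen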
PfGluPho inh – PfG6PD (Plasmodium falciparum) enzyme inhibition. PfGluPho enzyme, NADPH resazurin-diaphorase fluorescence. inhibition, % at 20 µM. 350,000 tested, 0.78% active;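 active means inhibition reaching at least a set limit at 20 µM in the primary screen, cut at about 59% in these data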
PfM18AAP inh-1 – blocks P. falciparum M18 aspartyl aminopeptidase; inhibition, % at 7.35 µM; 290,000 tested, 1.2% active; AID 1822; recombinant PfM18AAP, H-Glu-NHMec fluorogenic cleavage;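 active means inhibition above the campaign mean inhibition over all tested compounds plus 3 SD, cut at about 28% in these data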
PfM18AAP inh-2 – confirmation of Plasmodium falciparum M18 aspartyl aminopeptidase inhibitors; inhibition, % at 7.35 µM; AID 2170; 2,400 tested, 28% active; shares compounds with PfM18AAP inh-1; recombinant PfM18AAP, H-Glu-NHMec fluorogenic cleavage;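 active means mean inhibition over replicate wells above the hit cutoff set for the earlier primary screen, cut at about 29% in these data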
CTSL1 confirm – Cathepsin L (human) inhibition, confirmation | shares compounds with PfM18AAP inh-1 | 2,400 tested, under 10 active | inhibition, % at 5.96 µM | purified cathepsin L1, Z-Leu-Arg-MCA fluorescence;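 active means average inhibition across replicates above the hit cutoff set in the earlier primary screen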
Target sequence (P07711 whole entry, looked up): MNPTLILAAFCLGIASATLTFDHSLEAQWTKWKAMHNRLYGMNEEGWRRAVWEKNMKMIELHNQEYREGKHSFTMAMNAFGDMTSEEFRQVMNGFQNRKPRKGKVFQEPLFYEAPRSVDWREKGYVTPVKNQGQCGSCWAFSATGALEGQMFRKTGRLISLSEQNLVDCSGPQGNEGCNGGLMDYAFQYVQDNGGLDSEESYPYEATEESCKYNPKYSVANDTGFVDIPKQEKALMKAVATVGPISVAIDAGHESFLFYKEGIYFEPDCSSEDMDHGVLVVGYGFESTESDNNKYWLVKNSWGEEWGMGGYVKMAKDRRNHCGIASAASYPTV
APOBEC3G confirm – APOBEC3G (human) deaminase inhibition, confirmed; 890 tested, 72% active; shares compounds with APOBEC3G inh; inhibition, % at 20 µM; AID 493152; recombinant A3G ssDNA deaminase, UDG/FAM-TAMRA fluorescence;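 active means inhibition reaching a set limit in any replicate at 20 µM, the limit being 80% of the first screen's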
UDG A3G counter – inhibits E. coli UDG, flagging false APOBEC3G inhibitors. shares compounds with APOBEC3G inh. UDG counterscreen, FAM/TAMRA oligo fluorescence. inhibition, % at 20 µM. 710 tested, under 10 active. AID 504715;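 active means compounds giving 40% or more inhibition at 20 µM in any one of the three replicates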;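 further: inhibitors lower the FAM signal released by uracil excision and alkaline cleavage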
PfG6PD confirm – confirmation of Plasmodium falciparum G6PD inhibitors; shares compounds with PfGluPho inh; recombinant PfGluPho, NADPH-diaphorase-resazurin fluorescence; inhibition, % at 20 µM; 2,400 tested, 34% active;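 active means inhibition of at least 50% at 20 µM in any single replicate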
Diaph ctr 10uM – diaphorase inhibition or oxidation at 10 uM NADPH. inhibition, % at 20 µM. AID 504862. shares compounds with PfGluPho inh. 820 tested, 39% active. diaphorase-coupled resazurin reduction, fluorescence, NADPH 10 uM;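 active means average inhibition reaching 50% or more with the compound at 20 µM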;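 further: resorufin red fluorescence formed as diaphorase reduces resazurin using NADPH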
Diaph ctr 30uM – inhibits diaphorase or oxidizes, flagging false PfG6PD hits. shares compounds with PfGluPho inh. Diaphorase/resazurin coupled assay, resorufin fluorescence, 30 uM NADPH. inhibition, % at 20 µM. 820 tested, 29% active. AID 504863;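 active means inhibition averaging 50% or more, tested at 20 µM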
A number is an active result; – = inactive; · = not tested or not shown. Sampled rows, rich in hits. Any-hit rate of the full collection: about 2.4%.

SMILES	APOBEC3G inh	Yeast superoxide	A3A deaminase	PfGluPho inh	PfM18AAP inh-1	PfM18AAP inh-2	CTSL1 confirm	PfG6PD confirm	Diaph ctr 10uM	Diaph ctr 30uM	others
O=C(CN1CCN(c2ccc(O)cc2)CC1)Nc1cc(S(=O)(=O)N2CCCC2)ccc1Cl	–	–	–	67	36	–	–	–	·	·
CC(C)(C)n1nnnc1C(c1cccnc1)N1CCOCC1 (stereo unspecified)	–	–	–	–	–	·	·	·	·	·
c1ccc(Nc2ccnc(Nc3ccccc3)n2)cc1	–	–	–	–	–	·	·	·	·	·
C=CCNC(=O)c1sc(=S)n(-c2ccc(C(=O)OCC)cc2)c1N	–	–	–	68	42	–	–	–	·	·
Oc1ccc(N2CCN(CC(O)c3ccccc3)CC2)cc1 (stereo unspecified)	–	–	–	80	51	–	–	–	·	·
COc1cc(N=c2ssnc2Cl)cc(OC)c1OC	72	–	–	83	39	–	–	68	–	–	APOBEC3G confirm=93;UDG A3G counter=–
COC(=O)CCC(=O)OC1(C)C(=O)C2=CN(Cc3ccco3)C(c3ccc(OC)cc3)=CC2=C(Br)C1=O (stereo unspecified)	–	–	–	·	·	·	·	·	·	·
Cn1c(=O)[nH]c(=O)c2c1[nH]c(=S)n2CCCc1ccccc1	–	·	–	75	58	41	–	49	–	–
O=C(COC(=O)CSc1ccc(F)cc1)NC1CCCCCC1	–	–	–	–	·	·	·	·	·	·
C/C(=N\Nc1nc2ccccc2[nH]1)c1ccc2c(c1)OCO2	–	–	–	–	–	·	·	·	·	·
COc1ccccc1NS(=O)(=O)c1cc(N)ccc1N1CCOCC1	–	–	–	–	·	·	·	·	·	·
CN1CCN(C(=S)C(=O)Nc2ccc(Br)cc2)CC1	80	–	–	81	55	–	–	74	–	–	APOBEC3G confirm=70;UDG A3G counter=–
O=c1c2ccccc2sn1-c1cc(S(=O)(=O)N2CCOCC2)ccc1N1CCCC1	–	–	–	112	41	–	–	107	–	–
Cn1c(=O)c2c([nH]c(=S)n2CCCc2ccccc2)n(C)c1=O	–	–	–	68	44	30	–	53	–	–
Cc1cc(C)c2c(=O)n(CC(=O)Nc3cccc(Cl)c3C)sc2n1	72	–	–	106	63	41	–	85	–	–	APOBEC3G confirm=83;UDG A3G counter=–
CC1CCCCN1C(=O)c1ccc(C(=O)c2ccccc2)cc1 (stereo unspecified)	–	–	–	–	·	·	·	·	·	·
Oc1ccc(N2CCN(c3ccnc4cc(Cl)ccc34)CC2)cc1	–	–	–	66	38	–	–	–	·	·
Cn1c(=O)n(Cc2ccccc2Cl)c(=O)c2c1[nH]c(=S)n2C	–	–	–	60	36	–	–	–	·	·
COc1ccc(OC)c(/C=N/NC(=O)CCc2c(C)n[nH]c2C)c1	–	–	–	–	–	·	·	·	·	·
CC(C)c1cc2c(c(O)c1O)[C@@]13CCCC(C)(C)C1CC2OC3=O (stereo partly specified)	–	–	–	67	68	48	–	51	–	–
Cc1cc(C)c2c(=O)n(CC(=O)Nc3ccc(Br)c(C)c3)sc2n1	·	–	·	112	60	41	–	80	–	–
O=c1c2ccccc2ncn1-c1ccc(Cl)cc1	–	–	–	–	–	·	·	·	·	·
O=C(Nc1cc(S(=O)(=O)N2CCOCC2)ccc1N1CCCC1)c1ccccc1F	·	·	·	–	·	·	·	·	·	·
